Assay results from PubChem BioAssay AID1963321 (National Center for Advancing Translational Sciences (NCATS), 2024).
Records with an inconclusive call do not appear. Unmarked numbers belong to inactive results. Calls of active or inactive are those of the source. The call rests on the fitted dose curve.

Biological target: cAMP-dependent protein kinase catalytic subunit alpha (Homo sapiens) (UniProt P17612)
Assay: Protein Kinase A (PKA-HiBiT) enzymatic inhibition screen - Functional assay
Conditions: luminescence; series mostly up to 57.5 µM; activity change, negative = inhibition: at the top concentration
How it was run: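 PKA-N-HiBiT enzyme (10 nM final) with 87.5 uM ATP preincubated 30 min at room temperature with compounds. Kemptide substrate then added for 3 h; residual ATP read by Kinase-Glo Plus luminescence, H-89 as positive control.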

Compound | activity change, negative = inhibition [%] | Potency
CC(C)n1nc(-c2cc3cc(O)ccc3[nH]2)c2c(N)ncnc21 | 1.41 | 
Cc1cc(F)ccc1-c1nc(NCCN=C(N)NC#N)nc2c1ccc(=O)n2-c1c(F)cccc1F | 8.78 | 
CCN1/C(=C\C(C)=O)Sc2ccc(OC)cc21 | 8.95 | 
CNC(=O)c1ccccc1Nc1nc(Nc2ccc(N3CCOCC3)cc2OC)ncc1Cl | 8.92 | 
CC1(C)OCCn2c1nc1c(N3CCOCC3)nc(-c3cnc(N)nc3)nc12 | 8.94 | 
COc1cc2nccc(Oc3ccc(NC(=O)Nc4ccc(F)cc4F)c(F)c3)c2cc1OC | 9.06 | 
COc1cc2c(N3CCN(C(=O)Nc4ccc(OC(C)C)cc4)CC3)ncnc2cc1OCCCN1CCCCC1 | 6.4 | 
C=CC(=O)N1CCC(Oc2cc3c(Nc4ccc(Cl)c(Cl)c4F)ncnc3cc2OC)CC1 | 8.38 | 
Cc1cc(O)c2c(c1)C(=O)c1cc(O)cc(O)c1C2=O | 8.59 | 
Cc1cn(-c2cc(F)cc(NC(=O)c3ccc(C)c(Nc4nccc(-c5cccnc5)n4)c3)c2)cn1 | 8.94 | 
C[C@@H]1CN(CC(=O)Nc2ccc3c(c2)Cc2cccc(-c4cc(=O)cc(N5CCOCC5)o4)c2S3)C[C@H](C)O1 | 8.87 | 
COc1cc2c(Oc3ccc4[nH]c(C)cc4c3F)ncnc2cc1OCCCN1CCCC1 | 8.67 | 
Cc1cn(-c2cccc(NC(=O)c3ccc(C)c(Nc4nccc(-c5cccnc5)n4)c3)c2)cn1 | 9.04 | 
Cc1cc(Nc2cc(N3CCN(C)CC3)nc(Sc3ccc(NC(=O)C4CC4)cc3)n2)n[nH]1 | 8.75 | 
O=C1CCC(N2C(=O)c3ccccc3C2=O)C(=O)N1 (stereo unspecified) | 8.93 | 
Cc1cc(NC(=O)c2ccc(C)c(Nc3nccc(-c4cccnc4)n3)c2)cc(-n2cnc(C)c2)c1 | 8.62 | 
Nc1nc(NCCNc2ncc(-n3ccnc3)c(-c3ccc(Cl)cc3Cl)n2)ccc1[N+](=O)[O-] | 8.87 | 
Nc1ncc(-c2cnn(CCO)c2)c2scc(-c3ccc(NC(=O)Nc4cccc(F)c4)cc3)c12 | 8.42 | 

Compound | activity change, negative = inhibition [%] | Potency
COc1ccc(-n2c(C)c([N+](=O)[O-])c3ccc(O)cc32)cc1 | 8.85 | 
CCn1c(=O)c(-c2ccc(Cl)cc2Cl)cc2cnc(Nc3ccc(N4CCNCC4)c(F)c3)nc21 | 3.24 | 
C#Cc1cccc(Nc2ncnc3cc4c(cc23)OCCOCCOCCO4)c1 | 8.9 | 
Nc1nc(Nc2ccc(S(N)(=O)=O)cc2)n(C(=S)Nc2c(F)cccc2F)n1 | -1.69 | 
O=C(Nc1cc(C(F)(F)F)ccc1N1CCCCC1)c1ccncc1 | 8.94 | 
CNS(=O)(=O)c1ccc2c(c1)/C(=C/c1[nH]c3c(c1CCCN1CCN(C)CC1)CCCC3)C(=O)N2 | 5.95 | 
CCOc1ccn(-c2ccc(F)cc2)c(=O)c1C(=O)Nc1ccc(Oc2ccnc(N)c2Cl)c(F)c1 |  | 0.0153 µM (active)
CCCCCCCCCCCCc1ccc(S(=O)(=O)Nc2nncs2)cc1 | 8.92 | 
Oc1ccc(-c2ccc(-c3cc(Nc4cccc(CNC5CC5)c4)n[nH]3)cc2)c(O)c1 | -2.94 | 
CC(C)(C)n1nc(-c2cccc3ccccc23)c2c(N)ncnc21 | 8.74 | 
CC(C)(NS(=O)(=O)c1ccc2c(Cl)cnc(N=C(N)N)c2c1)C(=O)O | 9.1 | 
COc1ccc(S(=O)(=O)N(C(C)=O)c2ccccc2/C=C/c2cc[n+]([O-])cc2)cc1 | 8.95 | 
CN(c1ncccc1CNc1nc(Nc2ccc3c(c2)CC(=O)N3)ncc1C(F)(F)F)S(C)(=O)=O |  | 24.3 µM (active)
COc1cc2ncnc(Nc3ccc(F)c(Cl)c3)c2cc1OCCCN1CCOCC1 | 7.9 | 
CCN1CCN(Cc2ccc(NC(=O)c3ccc(C)c(NC(=O)c4cncc(-c5cccs5)c4)c3)cc2C(F)(F)F)CC1 | 7.5 | 
Cn1sc(=O)n(Cc2ccccc2)c1=O | 8.82 | 
Nc1ncccc1-c1nc2ccc(-c3ccccc3)nc2n1-c1ccc(C2(N)CCC2)cc1 | 7.73 | 
CCCCNc1ncc2c(-c3ccc(S(=O)(=O)N4CCOCC4)cc3)nn(C3CCC(O)CC3)c2n1 (stereo unspecified) | 8.94 | 
